In the supplement of paper PMC7801607:

Experiments:
CHO = test: % viability of CHO cells (MTT); higher = less toxic; conditions: 48 h
Summary of the method: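 CHO cells seeded at 10^6 cells/well were exposed to compound at 2 or 20 µM for 48 h. Survival, as percent of untreated cells, was measured with the colorimetric tetrazolium (MTT) assay.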

HepG2-A16-CD81 = test: % inhibition of HepG2 viability (CellTiter-Glo); higher = more toxic; conditions: 5 µM
[1] = system: Plasmodium falciparum NF54 stage IV/V gametocytes; test: % inhibition of gametocyte viability (PrestoBlue); higher = more inhibition; conditions: 48 h
Summary of the method: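 Compound was tested at 1 or 5 µM against Stage IV/V NF54 gametocytes plated at 100 µL/well (2% gametocytaemia, 5% haematocrit). After 48 h of stationary, hypoxic incubation at 37 °C, 10 µL PrestoBlue was added for 2 h before reading 612 nm fluorescence from 70 µL of transferred supernatant. Gametocyte viability inhibition, as a percentage, was scaled against vehicle and kill controls from a single run.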

[2] = system: Plasmodium falciparum NF54 asexual blood stage; test: % inhibition of asexual blood stage proliferation (pLDH); higher = more inhibition; conditions: 72 h
Summary of the method: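 In 96-well plates, compound at 2 or 20 µM was added to Plasmodium falciparum NF54 ring-stage cultures (1% haematocrit, 2% parasitaemia). Plates were incubated for 72 h at 37 °C in 4% CO2, 3% O2 and 93% N2, and survival was then read at 620 nm using the parasite lactate dehydrogenase assay. Inhibition of asexual proliferation, expressed as a percentage, was normalised to controls.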

[3] = system: Plasmodium falciparum NF54 stage IV/V gametocytes; test: % inhibition of gametocyte viability (ATP bioluminescence); higher = more inhibition; conditions: 24 h
Summary of the method: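 Density gradients were used to enrich stage IV/V NF54 gametocytes, which were then seeded into 96-well plates at 30,000 per well with compound at 1 or 5 µM. The plates were incubated at 37 °C for 24 h, and ATP was measured with the Promega BacTiter Glo bioluminescence system. Percent inhibition of gametocyte viability was normalised to the plate controls from a single run.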

[4] = system: Plasmodium falciparum NF54 stage IV/V gametocytes; test: % inhibition of gametocyte viability (luciferase reporter); higher = more inhibition; conditions: 48 h
Summary of the method: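 Luminescence from 30 µL lysate combined with 30 µL Promega luciferin substrate was recorded on a GloMax-Multi+ reader using 10 s integration. The lysate came from stage IV/V NF54-Pfs16-GFP-Luc gametocytes (2% gametocytaemia, 2% haematocrit) held with compound at 1 or 5 µM for 48 h at 37 °C under stationary, hypoxic conditions. Percent inhibition was normalised against controls run once.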

[5] = system: Plasmodium berghei ANKA liver stage in HepG2-A16-CD81; test: % inhibition of liver stage parasite viability (luciferase); higher = more inhibition; conditions: 5 µM; 48 h
Method: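 Single-concentration screen of the MMV Pandemic Response Box. P. falciparum NF54 asexual blood stages: pLDH assay, 72 h at 37 °C, 2 and 20 µM, n=2. Stage IV/V gametocytes (NF54): luciferase reporter (NF54-Pfs16-GFP-Luc, 48 h), ATP bioluminescence (24 h) and PrestoBlue (48 h) at 1 and 5 µM, n=1. P. berghei liver stage (luciferase in HepG2-A16-CD81, 48 h post infection) at 5 µM, n=4. All normalised to DMSO and kill controls as % inhibition.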
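Wherever % inhibition of HepG2 viability (CellTiter-Glo) is given: HepG2-A16-CD81 hepatoma cells plated as in the liver-stage assay but without sporozoites, with DMSO wells as negative and 25 µM puromycin as positive control.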

Structure (SMILES)	% viability of CHO cells (CHO; 2 µM) [%]	% viability of CHO cells (CHO; 20 µM) [%]	% inhibition of HepG2 viability (HepG2-A16-CD81) [%]	% inhibition of gametocyte viability ([1]; 1 µM) [%]	% inhibition of gametocyte viability ([1]; 5 µM) [%]	% inhibition of asexual blood stage proliferation ([2]; 2 µM) [%]	% inhibition of asexual blood stage proliferation ([2]; 20 µM) [%]	% inhibition of gametocyte viability ([3]; 1 µM) [%]	% inhibition of gametocyte viability ([3]; 5 µM) [%]	% inhibition of gametocyte viability ([4]; 1 µM) [%]	% inhibition of gametocyte viability ([4]; 5 µM) [%]	% inhibition of liver stage parasite viability [5] [%]
CCC(CC)[C@H](NC(C)=O)[C@@H]1[C@H](O)[C@@H](C(=O)O)C[C@H]1NC(=N)N	88.2	59.8	-1.38	< 0	< 0	31	22.4	< 0	< 0	0.62	2.25	
Cc1nc2ccc(Cl)cc2c(-c2ccccc2)c1CC(=O)O	121	61.2	6.38	< 0	< 0	37.6	40.5	< 0	< 0	7.85	13.3	
O=C(Nc1cccc(C2=NCCN2)c1)c1ccc(-c2ccc(C(=O)Nc3cccc(C4=NCCN4)c3)cc2)cc1	90.2	96.3	14.5	31.3	62.4	54	41.2	7.89	38	< 0	59.1	
CC(C)/N=c1\cc2n(-c3ccc(Cl)cc3)c3ccccc3nc-2cc1Nc1ccc(Cl)cc1	96.5	98.2	18.3	< 0	< 0	82.2	88.9	< 0	< 0	< 0	16	
Clc1ccc(COC(Cn2ccnc2)c2ccc(Cl)cc2Cl)c(Cl)c1 (centres undefined)	89.6	135	4.88	10.1	< 0	48.6	73.4	< 0	20.2	< 0	22.3	
CCc1nc(N)nc(N)c1C#CCc1ccccc1	105	92.5	5.43	1.8	< 0	66	97.2	< 0	< 0	5.41	< 0	
O=c1cc(NCCCN[C@@H]2CCOc3c(Br)cc(Br)cc32)[nH]c2ccsc12	275	54.3	21.6	17.8	12.4	42.9	78.3	< 0	< 0	< 0	11.8	
Oc1ccc2[nH]c(-c3ccccc3)nc2c1	107	93	12.1	10.1	13.2	29.1	62.2	< 0	< 0	< 0	< 0	
Cc1ccc(Oc2ccccc2-c2csc(NC3=NCCCN3)n2)c(C)c1	104	112	13	< 0	< 0	11.5	88.7	< 0	< 0	< 0	< 0	
C[C@H]1COc2c(N3CCN(C)CC3)c(F)cc3c(=O)c(C(=O)O)cn1c23	92.1	104	-1.57	< 0	18	15.5	39.9	1.98	1.75	18.2	0.53	
O=P(O)(O)C(CCCc1cccc(Oc2ccccc2)c1)S(=O)(=O)O (centres undefined)	113	109	-5.33	12.4	30.6	34.7	69.9	< 0	< 0	< 0	3	
COc1cc(Cc2cnc(N)nc2N)cc(OC)c1OC	111	126	1.34	4.58	22.2	23.4	33.1	0.869	< 0	< 0	< 0	
OB1OCc2cc(Cl)ccc21	90.1	100	-4.78	< 0	< 0	2.76	-5.4	< 0	< 0	< 0	< 0	
Clc1cccc(-c2nnc(-c3ccccc3)o2)c1	98.4	113	-5.12	< 0	< 0	9.27	15.9	< 0	< 0	< 0	30.2	
Nc1nc(=O)c(Br)c(-c2cccc(Cl)c2)[nH]1	102	109	6.4	9.16	21	18.2	68.9	4.05	< 0	< 0	5.01	
O=C(CP(=O)(O)O)NCCc1cccc(Oc2ccccc2)c1	108	84.2	0.91	16.8	19.8	30.7	29.5	2.33	< 0	< 0	< 0	
COc1cccc(N2CCN(C3=Nc4c(F)cccc4[C@H](CC(=O)O)N3c3cc(C(F)(F)F)ccc3OC)CC2)c1	90.8	116	5.59	11.1	1.05	22.9	84.4	< 0	< 0	< 0	6.89	
c1ccc(Cn2c(-c3ccccn3)nc3ccccc32)cc1	75.8	117	1.97	-0.335	3.56	5.52	19.5	< 0	< 0	< 0	11.3	
CC1(C)[C@H](C(=O)O)N2C(=O)C[C@H]2S1(=O)=O				< 0	< 0	11.2	34.3	< 0	< 0	< 0	< 0	20.3
O=C(Nc1ccc(F)cc1)c1nn(-c2ccccc2)c(=O)cc1Cl	110	106	2.98	30.6	81	35.1	98.7	2.79	5.32	29.4	91.6	
Cc1nc(-c2ccc(C3N(C)c4ccc(F)cc4C(=O)N3c3ccccc3)s2)cs1 (centres undefined)	97.8	95.9	12.5	< 0	-0.427	15.3	72.5	< 0	< 0	< 0	< 0	
